Many of the other results were omitted from the sample, so hits are more common in it than they were.
Ba CapD inh: Bacillus anthracis CapD inhibitors, primary screen, biochemical, fluorescence intensity. CapD gamma-glutamyltranspeptidase (Bacillus anthracis Ames Ancestor). z-score (test concentration not listed). AID 492967, 2010. purified CapD enzyme, fluorescence intensity read-out; stronger effect = lower value. hit rate 0.23% among 140,000; in the data active = z-score mostly below about -2.9, no sharp cut-off; inactive = mostly above about -1.9
* = called active by the depositor.

SMILES	Ba CapD inh
CCOC(=O)Cc1nnc(C2CC(=O)N(c3ccccc3)C2)o1 (stereo unspecified)	0.06
O=C(c1cccs1)N1CCSC1=S	-4.8*
CCOC(=O)c1sc(NC(=O)Cn2c(=O)c3ccccc3n(CC)c2=O)nc1C	0.28
Cc1c(C(=O)/C=C/N(C)C)nnn1-c1ccc(F)c(Cl)c1	-1.2
c1ccc(-c2nc(-c3ccccc3)c(-c3ccccc3)o2)cc1	90
Cc1nc(COc2ccccc2Cl)sc1C(=O)/C=C/N(C)C	6.8
O=C(O)CN1C(=O)/C(=C\c2cc([N+](=O)[O-])ccc2Cl)SC1=S	-1.5
CCOc1ccc2c(c1)NC(C)(C)c1ssc(=Nc3ccccc3)c1-2	-0.8
CCc1ccc(N2C(=O)/C(=C/c3cccn3C(C)(C)C)C(=O)NC2=S)cc1	8.6
COc1ccccc1NC(=O)c1c(NC(=O)c2cccc(Br)c2)sc2c1CCCCC2	-0.095
Cc1ccc(/C(N)=N/OC(=O)Oc2ccccc2)cc1	-0.01
Cc1cc(NC(=O)CSc2nc3ccccc3c(=O)n2CC2CCC(C(=O)NCCc3ccccc3)CC2)no1 (stereo unspecified)	-0.58
Cc1ccc(N2C(=O)CSC23C(=O)N(CN2CCC(C)CC2)c2ccccc23)cc1C (stereo unspecified)	0.01
CCOC(=O)c1cnc(N2CCc3ccccc3C2)nc1N	-3.9*
CCN(CC)C1N(C(=O)c2ccccc2)N=C2c3ccccc3S(=O)(=O)N21 (stereo unspecified)	-0.43
CCCCCOc1ccc(N2C(=O)CSC23C(=O)N(CN2CCC(Cc4ccccc4)CC2)c2ccccc23)cc1 (stereo unspecified)	-0.17
CC(=O)Oc1ccc(C2Nc3c(C(=O)c4ccccc4)cc(Cl)cc3C3C=CCC32)cc1 (stereo unspecified)	-0.005
O=C(NN1S(=O)(=O)c2ccccc2S1(=O)=O)c1nsnc1NCCCl	-6.3*
CN1C(=O)/C(=C/c2cccn2C(C)(C)C)C(=O)NC1=S	-4.5*
CN(C)/N=C/c1ccc([N+](=O)[O-])o1	-4.4*
CCOC(=O)c1cnc(=S)[nH]c1N	-0.74
COc1cc(/C=C2\N=C(c3cncc(Br)c3)OC2=O)cc(OC)c1OC	0.57
NCCSc1sc(=S)sc1SCCN	-0.58
CCOC(=O)c1c[nH]c2c(F)ccc(F)c2c1=O	2.8
CCCCOC(=O)Oc1cc2oc(=O)sc2cc1Br	-0.21
SMILES	Ba CapD inh
COc1ccc(C2CC(=O)C3=C(C2)Nc2ccccc2NC3c2cc(OC)c(OC)c(OC)c2)cc1OC (stereo unspecified)	-1.2
CC(=O)c1ccccc1NC(=O)CSCC(=O)O	0.34
CCCOc1ccc(Cl)cc1C(=O)O	-0.66
O=C(c1ccc2c(c1)OCO2)c1cc2ccc(O)cc2oc1=O	-3.9
Cc1noc(/C=C/N(C)C)c1S(=O)(=O)N(CCc1ccccc1)Cc1ccccc1	-4.3*
CCC(C)NC(=O)CSc1nc2c(sc(=S)n2-c2ccccc2C)c2nc3ccccc3n12 (stereo unspecified)	-0.46
COc1ccc(-c2csnn2)cc1	-0.13
Fc1cccc(-c2csc(-c3ccno3)n2)c1	2.7
N#CC(C#N)=C(N)/C(C#N)=C/c1ccc(-c2cccc(C(=O)O)c2)o1	-4*
CCCNC(=O)c1c(C)cc(=O)oc1C	-1.6
CCC(=O)N(C1CC1)C1CCN(C(C)=O)CC1	-0.32
CC1CC(C)CN(C(=O)c2cccs2)C1 (stereo unspecified)	0.025
C=CCOc1cc(OCC=C)cc(C(=O)O)c1	0.01
Cc1ccc(C)c(NC(=O)c2cccs2)c1	0.76
CC(=O)Oc1ccc(C2Nc3c(C(=O)O)ccc([N+](=O)[O-])c3C3C=CCC32)cc1 (stereo unspecified)	-2.7*
C(=Nc1ccccc1)c1ccccc1	0.1
Cc1ccccc1C(=O)Nc1c(C(=O)N2CCOCC2)oc2ccccc12	-1.4
CC(=O)Oc1ccccc1N(C(C)=O)S(=O)(=O)c1ccc(C)cc1	-0.39
O=C(N/N=C/c1ccccn1)c1ccc([N+](=O)[O-])o1	-4.3*
CCc1nnc(SCc2cccc(OC)c2)c2cc3occc3n12	0.33
O=c1[nH]c(=S)[nH]c(O)c1N=Nc1ccc(O)cc1	-3.9*
Cc1c(C(=O)NCCN2CCOCC2)sc2ncnc(N3CCN(c4ccccn4)CC3)c12	-0.5
COC(=O)N=Nc1c(O)[nH]c2ccc(Br)cc12	-0.73
Cc1cc(C)c(CCOC(=O)N2CCN(c3ccccc3F)CC2)c(C)c1	-0.93
O=C(N/N=C/c1ccccc1OCc1cnc(Cl)s1)c1cccnc1	-0.81
SMILES	Ba CapD inh
COC(=O)CNC(=O)c1ccccc1	0.05
CC1=NN(c2ccc(C(=O)NCc3ccc(N(C)C)cc3)cc2)C(=O)C1	-1.1
Cc1ccc(N=C2NC(=O)/C(=C\c3ccc(-c4ccc(C(=O)O)cc4)o3)S2)cc1	4.4
N#C/C(=C/c1ccc(-c2cccc(C(F)(F)F)c2)o1)c1ccc(C(=O)O)cc1	-2
O=[N+]([O-])c1cccnc1Oc1ccc(Cl)cc1	-1
O=C(Nc1ccc2oc(-c3ccccc3)nc2c1)c1cc([N+](=O)[O-])ccc1Br	0.26
O=C(CCl)Nc1ccc(S(=O)(=O)c2ccc(Br)cc2)cc1	0.17
CCNC(=O)c1cccc(OC(C)C)c1	-0.36
Cc1ccc2onc(CC(=O)NCCN3CCN(C)CC3)c2c1	0.97
N#CCC(=O)Nc1ccc(F)cc1	0.39
CCOc1cc(Br)c(Br)c(/C=C2\SC(=S)N(CC(=O)O)C2=O)c1O	-3.8*
C[n+]1c(/C=C/Nc2ccccc2)sc2ccccc21	-4.4*
O=C1NCC(O)=C1/C=N/Nc1ccccc1	-4.4*
Cc1c(Cl)cccc1NC(=O)c1cccs1	0.48
CC(=O)Nc1nc2ccccc2nc1Cl	-7.6*
C/C(C=Nc1ccccc1)=C\Nc1ccccc1	-5*
COc1ccc(CCNC(=O)c2c(C)cc(=O)oc2C)cc1OC	0.43
CCN(CC)c1ncnc2sc3c(c12)CCCC3	-0.17
CC(C)=CCS(=O)(=O)c1ccccc1	-0.52
Cc1c(C(=O)O)sc2nc3n(c(=O)c12)CCC3	-5.2*
O=C(NC(c1ccccc1)c1ccc(Cl)cc1)OCCc1ccccc1Cl (stereo unspecified)	-0.42
CCCCNC(=O)c1cccc2c1C(=O)N(CCC)C2	-0.74
Cc1nc(-c2ccccc2)sc1C(=O)/C=C/c1ccccc1[N+](=O)[O-]	-0.65
O=[N+]([O-])c1ccc(NCCO)nc1	-2.1
O=C(/C=C/c1ccco1)/C=C/c1ccco1	0.035
O=C1S/C(=C/c2ccccc2F)C(=O)N1CNc1cccc(Br)c1	-0.58
O=C(NN1S(=O)(=O)c2ccccc2S1(=O)=O)c1ccc(OCc2ccc(F)cc2)cc1	-0.59
CSc1sn(C(=O)NS(=O)(=O)c2ccc(C)cc2)c(=O)c1C#N	0.55
CC1=NN(c2ccc(C(=O)NC(CC(N)=O)C(=O)OC(C)(C)C)cc2)C(=O)C1 (stereo unspecified)	-2.1

From PubChem BioAssay
